A short description of assay [1]: qHTS assay to identify small molecule agonists of the TGF-beta/Smad signaling pathway - cell viability counter screen (AID 1346829). Also: top concentration of the series differs between compounds; nearly all actives have a fitted effect of over 45% in size. In a few lines:
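Compound-treated SBE-bla HEK 293T cells (5 hr, 37 C) were assessed for viability with CellTiter-Glo in parallel with the reporter read.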

Assay [2] can be described thus: qHTS assay to identify small molecule agonists of the TGF-beta/Smad signaling pathway (AID 1346859; active = well fitted activation curve with a large enough effect in the signal ratio in the repeat runs, not every such curve was filed as active; the % refers to the signal ratio; also: series mostly up to about 77 µM). In a few lines: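 After overnight seeding, SBE-bla HEK 293T cells are dosed with compounds in DMSO and kept 5 hr at 37 C, 5% CO2. LiveBLAzer-type FRET substrate is then applied for 2 hr at room temperature.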
Assay [3] can be described thus: Human pregnane X receptor (PXR) small molecule agonists, qHTS cell viability counter screen (AID 1346977). Also: nearly all actives have a fitted effect of over 50% in size. Summed up: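 Viability counter screen: CellTiter-Fluor signal in PXR-Luc HepG2 cells, 24hr compound exposure, 37C, 5% CO2.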
Background: In qHTS, concentration-response curves come from the screen itself.

Assay [4] in a line: Caspase-3/7 induction in HepG2 cells by small molecules, qHTS assay (AID 1346978). Also: nearly all actives have a fitted effect of over 15% in size. In a few lines:
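Wild-type HepG2 cells, 2,000/well, settled 5 hr at 37 C and 5% CO2, then compound-treated for 17 hr; caspase-3/7 activity read by luminescent Caspase-Glo 3/7 after 30 min at room temperature.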

Assay [5] is described as follows: Caspase-3/7 induction in CHO-K1 cells by small molecules, qHTS cell viability counter screen (AID 1346979). Also: nearly all actives have a fitted effect of over 35% in size. In a few lines:
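Viability readout by fluorescence (CellTiter-Fluor) on wild-type CHO-K1 cells exposed for 16hr at 37C and 5% CO2 to compounds delivered in DMSO; reagent incubated 1hr before reading.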

Assay [6] is described as follows: Caspase-3/7 induction in CHO-K1 cells by small molecules, qHTS assay (AID 1346980). Also: nearly all actives have a fitted effect of over 15% in size. In a few lines: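 Wild-type CHO-K1 cells exposed to compounds for 17hr at 37 C, 5% CO2. Caspase-3/7 activity then measured by Caspase-Glo 3/7 luminescence after 30min at room temperature.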
Assay [7] in a line: Caspase-3/7 induction in HepG2 cells by small molecules, qHTS cell viability counter screen (AID 1346981). Also: series mostly up to about 92 µM; nearly all actives have a fitted effect of over 30% in size. Summed up: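 Cell viability is measured as a cytotoxicity counter screen alongside the Caspase-Glo 3/7 readout in identical wells. Wild-type HepG2 cells are treated with test compounds for 16 hr at 37 C before CellTiter-Fluor addition and a 1-hr incubation.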
Assay [8] addresses Nuclear receptor subfamily 1 group I member 2 (Homo sapiens) (UniProt O75469). As to the kind of experiment: Human pregnane X receptor (PXR) small molecule agonists, qHTS assay (AID 1346982). Also: nearly all actives have a fitted effect of over 35% in size. In a few lines:
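Cells: HepG2 stably carrying PXR-Luc. Medium held 5% charcoal-stripped FBS. Compounds in DMSO added after 5 hr plating, incubated 24 hr, then luminescence quantified with ONE-Glo.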

In assay [9] the target is Nuclear receptor subfamily 1 group I member 2 (Rattus norvegicus) (UniProt Q9R1A7). Briefly: Rat pregnane X receptor (rPXR) activation by small molecules, qHTS assay (AID 1346983). Also: nearly all actives have a fitted effect of over 20% in size. The note with it: rPXR luciferase reporter cells, One-Glo luminescence, 24 h; max activation: active compounds read high. In a few lines: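 Cell-based rPXR activation assay: rPXR cells, 2,000 per well, rested 5hr at 37 C, then exposed to compounds in DMSO for 24 hr at 37 C. Luciferase activity read by One-Glo luminescence after 30 min at room temperature.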
Sequence of Nuclear receptor subfamily 1 group I member 2 (Rattus norvegicus) (Q9R1A7 whole entry, looked up): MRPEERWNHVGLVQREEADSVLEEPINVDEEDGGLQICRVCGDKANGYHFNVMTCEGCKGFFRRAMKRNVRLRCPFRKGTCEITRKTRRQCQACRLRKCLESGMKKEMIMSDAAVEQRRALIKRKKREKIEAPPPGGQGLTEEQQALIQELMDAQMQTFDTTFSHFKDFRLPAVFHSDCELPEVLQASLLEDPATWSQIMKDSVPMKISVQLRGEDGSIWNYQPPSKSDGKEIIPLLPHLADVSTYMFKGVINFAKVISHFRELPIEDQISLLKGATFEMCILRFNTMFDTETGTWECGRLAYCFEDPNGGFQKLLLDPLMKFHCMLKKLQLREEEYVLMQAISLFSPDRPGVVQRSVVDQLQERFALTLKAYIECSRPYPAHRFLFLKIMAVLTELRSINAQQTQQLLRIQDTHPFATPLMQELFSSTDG

Assay [10] addresses Nuclear receptor subfamily 1 group I member 2 (Homo sapiens) (UniProt O75469). As to the kind of experiment: CYP3A4 induction through human pregnane X receptor (PXR) by small molecules, qHTS assay (AID 1346984). Also: nearly all actives have a fitted effect of over 40% in size. In a few lines:
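Quantitative HTS in DPX-2 cells, i.e. HepG2 transfected with PXR response element and CYP3A4-promoter luciferase. Compounds in DMSO incubated 24hr at 37C; then P450-Glo CYP3A4 substrate, 3uM final, 3hr; One-Glo luminescence.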

Assay [11] has the same target. As to the kind of experiment: Human pregnane X receptor (PXR) activation by small molecules, qHTS assay (AID 1346985). Also: nearly all actives have a fitted effect of over 40% in size. Summed up:
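DPX-2 cells (HepG2 co-transfected with a PXR response element and a CYP3A4-promoter luciferase construct) were seeded at 2,000 per well, rested 5 hr at 37C, then exposed to DMSO-dissolved compounds for 24 hr. Activation was read as luciferase luminescence.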

The target in assay [12] is Cytochrome P450 2C19 (Homo sapiens) (UniProt P33261). As to the kind of experiment: Cytochrome P450 Family 2 Subfamily C Member 19 (CYP2C19) small molecule antagonists: luciferase reporter qHTS assay (AID 1671197). Also: nearly all actives have a fitted effect of over 65% in size. Also: potency is read from the fitted curve at half-maximal effect. Summed up: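 P450-Glo CYP2C19 screening system; proluciferin substrate; DMSO compound stocks; 10 min RT preincubation; NADPH regeneration, 1 h at 37C; luciferin detection reagent, 20 min RT; luminescence as RLU.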
Sequence of Cytochrome P450 2C19 (Homo sapiens) (P33261 whole entry, looked up): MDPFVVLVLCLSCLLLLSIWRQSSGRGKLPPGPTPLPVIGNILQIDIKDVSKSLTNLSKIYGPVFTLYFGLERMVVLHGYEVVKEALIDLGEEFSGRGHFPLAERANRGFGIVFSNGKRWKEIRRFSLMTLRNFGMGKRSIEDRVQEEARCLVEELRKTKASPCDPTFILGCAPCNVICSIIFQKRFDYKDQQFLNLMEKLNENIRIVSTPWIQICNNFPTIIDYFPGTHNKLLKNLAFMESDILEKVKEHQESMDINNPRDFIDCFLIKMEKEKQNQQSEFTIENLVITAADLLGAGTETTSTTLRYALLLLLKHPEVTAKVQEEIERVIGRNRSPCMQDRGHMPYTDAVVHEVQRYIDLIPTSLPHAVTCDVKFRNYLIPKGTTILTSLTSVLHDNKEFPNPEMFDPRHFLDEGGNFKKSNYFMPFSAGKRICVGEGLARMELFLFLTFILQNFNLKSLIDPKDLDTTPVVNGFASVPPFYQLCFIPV

The target in assay [13] is Cytochrome P450 2C9 (Homo sapiens) (UniProt P11712). Briefly: Cytochrome P450 Family 2 Subfamily C Member 9 (CYP2C9) small molecule antagonists: luciferase reporter qHTS assay (AID 1671198). Also: nearly all actives have a fitted effect of over 50% in size. Also: potency is read from the fitted curve at half-maximal effect. Summed up:
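P450-Glo proluciferin substrate with CYP2C9 enzyme; 10 min RT preincubation, then NADPH regeneration 1 h at 37C; luciferin detection reagent 20 min RT, luminescence in relative luminescence units.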
A general note: Reporter assays use an easily measured gene product as a stand-in for the process of interest.

Assay [14] concerns the target Cytochrome P450 1A2 (Homo sapiens) (UniProt P05177). As to the kind of experiment: Cytochrome P450 Family 1 Subfamily A Member 2 (CYP1A2) small molecule antagonists: luciferase reporter qHTS assay (AID 1671199). Also: nearly all actives have a fitted effect of over 50% in size. Also: potency is read from the fitted curve at half-maximal effect. In a few lines:
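Compounds were incubated with CYP1A2 and a luminogenic proluciferin substrate for 10 min at room temperature before the reaction was started with NADPH regeneration solution. After 1 h, detection reagent was added and light output, proportional to CYP activity, was recorded.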

The target of assay [15] is Voltage-gated inwardly rectifying potassium channel KCNH2 (Homo sapiens) (UniProt Q12809). Briefly: Human Ether-a-go-go-Related Gene (hERG) channel small molecule antagonists: fluorescence cell-based qHTS assay (AID 1671200).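 Also: hERG-expressing U2OS cells given a thallium stimulus after FluxOR II dye loading; series mostly up to about 77 µM; nearly all actives have a fitted effect of over 50% in size.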 Summed up:
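Thallium served as the potassium surrogate; its influx into dye-loaded U2OS cells carrying the channel was measured by fluorescence over 2 min.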

The target in assay [16] is Cytochrome P450 2D6 (Homo sapiens) (UniProt P10635). As to the kind of experiment: Cytochrome P450 Family 2 Subfamily D Member 6 (CYP2D6) small molecule antagonists: luciferase reporter qHTS assay (AID 1671196). Summed up:
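Enzyme and proluciferin substrate were first combined with test chemical for 10 min at room temperature. Adding NADPH regeneration solution started a 1 h reaction, stopped with luciferin detection reagent and read by luminescence 20 min later.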

The target in assay [17] is Cytochrome P450 3A4 (Homo sapiens) (UniProt P08684). Briefly: Cytochrome P450 Family 3 Subfamily A Member 4 (CYP3A4) small molecule antagonists: luciferase reporter qHTS assay (AID 1671201). Also: nearly all actives have a fitted effect of over 50% in size. Also: potency is read from the fitted curve at half-maximal effect. In a few lines: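 Relative luminescence units after 20 min with luciferin detection reagent served as read-out. Beforehand, CYP3A4 turned over a proluciferin substrate for 1 h at room temperature with NADPH regeneration, following 10 min compound preincubation.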
Sequence of Cytochrome P450 3A4 (Homo sapiens) (P08684 whole entry, looked up): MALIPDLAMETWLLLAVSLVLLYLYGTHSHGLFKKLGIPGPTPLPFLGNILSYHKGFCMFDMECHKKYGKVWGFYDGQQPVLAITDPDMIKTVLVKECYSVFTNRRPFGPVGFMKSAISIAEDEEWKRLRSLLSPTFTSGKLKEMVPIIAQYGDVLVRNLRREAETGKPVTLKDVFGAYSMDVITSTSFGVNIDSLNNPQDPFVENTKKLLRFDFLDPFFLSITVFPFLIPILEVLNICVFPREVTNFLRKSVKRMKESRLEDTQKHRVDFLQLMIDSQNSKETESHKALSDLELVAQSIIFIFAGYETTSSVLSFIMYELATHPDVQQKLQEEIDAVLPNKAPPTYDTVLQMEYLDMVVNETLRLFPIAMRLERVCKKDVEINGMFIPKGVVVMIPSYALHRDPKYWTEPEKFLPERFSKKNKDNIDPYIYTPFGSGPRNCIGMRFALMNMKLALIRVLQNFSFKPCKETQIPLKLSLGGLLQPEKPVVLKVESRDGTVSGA

Our source for the outcome, Potency and max activation values is PubChem BioAssay (Tox21).

Values without a mark were called inactive. Inconclusive results are not listed. The source made the active and inactive calls. Unless noted, calls follow the shape of the dose curve; as a rule, active = well fitted curve in the direction sought with a large enough effect in the repeat runs; inconclusive = weak or mixed curves; inactive = no such curve, though single readings can be large; an effect the other way counts as inactive or inconclusive.
% is scaled to controls: 0 for no effect and ±100 for the full control effect.

Sequence of Cytochrome P450 1A2 (Homo sapiens) (P05177 whole entry, looked up): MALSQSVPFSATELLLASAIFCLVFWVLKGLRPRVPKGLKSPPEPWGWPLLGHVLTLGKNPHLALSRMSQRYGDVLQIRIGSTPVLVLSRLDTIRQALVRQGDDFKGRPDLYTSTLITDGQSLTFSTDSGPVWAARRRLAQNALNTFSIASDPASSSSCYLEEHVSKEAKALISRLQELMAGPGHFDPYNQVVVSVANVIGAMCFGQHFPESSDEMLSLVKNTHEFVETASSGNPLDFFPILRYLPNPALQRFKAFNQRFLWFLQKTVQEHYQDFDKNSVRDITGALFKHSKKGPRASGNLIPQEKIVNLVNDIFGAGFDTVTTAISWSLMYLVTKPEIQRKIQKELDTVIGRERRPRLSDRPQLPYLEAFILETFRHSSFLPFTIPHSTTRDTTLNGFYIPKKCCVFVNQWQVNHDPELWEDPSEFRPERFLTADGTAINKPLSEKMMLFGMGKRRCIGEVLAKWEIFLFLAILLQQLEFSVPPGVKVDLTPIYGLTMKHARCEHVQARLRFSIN
Sequence of Cytochrome P450 2D6 (Homo sapiens) (P10635 whole entry, looked up): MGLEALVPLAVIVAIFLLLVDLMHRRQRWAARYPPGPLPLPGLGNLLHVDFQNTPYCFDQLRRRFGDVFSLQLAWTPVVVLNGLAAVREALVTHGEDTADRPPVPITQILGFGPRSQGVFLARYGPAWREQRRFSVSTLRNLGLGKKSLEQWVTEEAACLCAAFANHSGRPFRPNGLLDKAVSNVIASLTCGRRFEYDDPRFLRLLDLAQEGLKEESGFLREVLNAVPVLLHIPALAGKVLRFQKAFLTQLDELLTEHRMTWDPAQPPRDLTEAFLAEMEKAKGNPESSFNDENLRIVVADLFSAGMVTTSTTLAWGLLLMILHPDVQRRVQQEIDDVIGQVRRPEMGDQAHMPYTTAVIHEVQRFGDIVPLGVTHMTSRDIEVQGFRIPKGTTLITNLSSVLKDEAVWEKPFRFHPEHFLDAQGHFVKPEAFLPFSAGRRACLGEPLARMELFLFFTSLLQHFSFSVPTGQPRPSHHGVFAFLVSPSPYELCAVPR
Sequence of Cytochrome P450 2C9 (Homo sapiens) (P11712 whole entry, looked up): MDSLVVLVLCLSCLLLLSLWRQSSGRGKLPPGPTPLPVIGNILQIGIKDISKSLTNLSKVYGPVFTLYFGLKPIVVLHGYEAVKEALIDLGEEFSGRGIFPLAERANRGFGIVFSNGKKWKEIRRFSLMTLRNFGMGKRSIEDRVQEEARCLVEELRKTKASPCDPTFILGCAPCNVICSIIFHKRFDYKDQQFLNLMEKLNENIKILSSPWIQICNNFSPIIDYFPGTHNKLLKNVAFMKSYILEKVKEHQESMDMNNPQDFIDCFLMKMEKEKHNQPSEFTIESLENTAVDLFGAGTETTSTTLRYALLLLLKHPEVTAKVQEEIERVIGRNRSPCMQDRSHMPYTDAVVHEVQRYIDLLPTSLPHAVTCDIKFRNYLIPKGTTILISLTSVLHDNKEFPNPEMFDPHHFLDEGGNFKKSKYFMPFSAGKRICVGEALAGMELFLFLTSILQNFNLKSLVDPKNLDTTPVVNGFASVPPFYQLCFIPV
Sequence of Nuclear receptor subfamily 1 group I member 2 (Homo sapiens) (O75469 whole entry, looked up): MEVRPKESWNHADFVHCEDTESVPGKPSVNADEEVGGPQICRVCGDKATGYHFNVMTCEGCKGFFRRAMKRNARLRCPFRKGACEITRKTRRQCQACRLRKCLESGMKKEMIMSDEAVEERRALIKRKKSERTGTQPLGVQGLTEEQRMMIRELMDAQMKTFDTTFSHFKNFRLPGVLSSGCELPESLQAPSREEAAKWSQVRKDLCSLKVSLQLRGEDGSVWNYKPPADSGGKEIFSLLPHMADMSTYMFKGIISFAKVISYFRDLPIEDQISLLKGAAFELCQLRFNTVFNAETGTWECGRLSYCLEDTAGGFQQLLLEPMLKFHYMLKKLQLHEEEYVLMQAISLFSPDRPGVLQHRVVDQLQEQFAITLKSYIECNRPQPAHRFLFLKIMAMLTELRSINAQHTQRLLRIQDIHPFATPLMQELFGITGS
Sequence of Voltage-gated inwardly rectifying potassium channel KCNH2 (Homo sapiens) (Q12809 whole entry, looked up): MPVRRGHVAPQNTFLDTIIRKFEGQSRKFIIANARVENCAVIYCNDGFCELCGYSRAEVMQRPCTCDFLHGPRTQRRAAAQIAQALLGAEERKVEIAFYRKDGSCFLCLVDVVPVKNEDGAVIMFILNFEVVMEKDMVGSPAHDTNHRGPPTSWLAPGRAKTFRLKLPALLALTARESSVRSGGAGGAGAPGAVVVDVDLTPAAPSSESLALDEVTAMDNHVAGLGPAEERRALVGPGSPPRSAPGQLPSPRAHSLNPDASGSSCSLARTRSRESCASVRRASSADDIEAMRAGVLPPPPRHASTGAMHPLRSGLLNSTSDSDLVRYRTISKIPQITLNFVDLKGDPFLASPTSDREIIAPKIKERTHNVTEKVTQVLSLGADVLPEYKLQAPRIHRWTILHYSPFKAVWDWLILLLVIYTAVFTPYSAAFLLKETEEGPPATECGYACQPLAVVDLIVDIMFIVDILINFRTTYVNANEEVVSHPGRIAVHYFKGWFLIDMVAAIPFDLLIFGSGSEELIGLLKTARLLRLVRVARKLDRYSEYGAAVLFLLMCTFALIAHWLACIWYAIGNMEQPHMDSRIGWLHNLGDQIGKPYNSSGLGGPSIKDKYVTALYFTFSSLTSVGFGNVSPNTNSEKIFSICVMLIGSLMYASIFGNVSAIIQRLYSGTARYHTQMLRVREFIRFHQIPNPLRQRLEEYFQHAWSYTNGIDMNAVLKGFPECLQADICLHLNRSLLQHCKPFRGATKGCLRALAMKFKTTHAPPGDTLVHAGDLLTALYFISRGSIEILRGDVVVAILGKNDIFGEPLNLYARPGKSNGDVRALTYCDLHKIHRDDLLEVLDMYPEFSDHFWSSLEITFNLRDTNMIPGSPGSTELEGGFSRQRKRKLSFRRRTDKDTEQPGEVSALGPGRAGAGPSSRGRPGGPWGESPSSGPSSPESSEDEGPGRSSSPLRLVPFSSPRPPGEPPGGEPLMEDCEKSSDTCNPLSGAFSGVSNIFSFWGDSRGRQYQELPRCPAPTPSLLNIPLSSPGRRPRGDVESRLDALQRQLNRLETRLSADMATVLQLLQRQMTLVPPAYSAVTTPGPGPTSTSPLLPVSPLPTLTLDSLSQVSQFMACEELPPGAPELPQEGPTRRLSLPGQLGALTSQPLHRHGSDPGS

For the molecule `Cc1c(C(C)C)c(=O)n(-c2ccccc2)n1C`, the call in assay [1], in assay [2], in assay [4], in [6] and in [10] was inactive. Also, the Potency result in assay [3], in assay [5], in assay [7], in [8], in assay [11] and in assay [13] was “inactive” throughout. For the same molecule, the Potency result in assay [14] and in assay [15] was “inactive” in each case. Besides, the max activation in assay [9] was -1.17%. Further, in [12], the Potency is 43.6 µM (active).

As for `CCC(C)(C)C1CCC(=O)CC1`, the molecule was called inactive in [1], in assay [2], in [4] and in [6]. Further, the Potency result in assay [3], in assay [5], in [7], in assay [8], in [16] and in [12] was “inactive” in each case. For the same molecule, the Potency entry in [13], in assay [14], in assay [15] and in assay [17] was “inactive” in each case.

Regarding `CCCC(C)CC` (centres undefined), the molecule was called inactive in assay [1], in assay [2], in assay [4] and in assay [6]. Moreover, the Potency result in assay [3], in assay [5], in assay [7], in assay [8], in assay [16] and in assay [13] was “inactive” in each case. Further, the Potency entry in [15] and in assay [17] was “inactive” throughout. The Potency in [14] was 35 µM (active).

For the molecule `COC(=O)CCC(=O)O`, the molecule was classed as inactive in assay [1], in [2], in assay [4] and in assay [6]. The Potency result in [3], in assay [5], in [7], in [8], in assay [16] and in assay [12] was “inactive” each time. Moreover, the Potency entry in assay [13], in assay [14] and in assay [15] was “inactive” each time.

As to `CCCCC/C=C/CC(=O)OC`, the molecule was classed as inactive in [1], in assay [2], in assay [4] and in assay [6]. The Potency entry in assay [3], in assay [5], in assay [7], in assay [8], in assay [16] and in assay [12] was “inactive” in each case. Also, the Potency result in assay [15] and in assay [17] was “inactive” throughout.

`CCCCC[Si](OCC)(OCC)OCC`: the outcome in assay [1], in assay [2], in assay [4] and in [6] was inactive. Moreover, the Potency result in assay [3], in [5], in assay [7], in [16] and in [15] was “inactive” in each case. Moreover, the Potency in [12] is 25.2 µM (active); in assay [13] it was 31.7 µM (active); in [17], 12.6 µM (active).

`O=C(O)c1ccc(OCCN2CCCCC2)cc1`: the outcome in assay [1], in [2], in assay [4] and in [6] was inactive. For the same molecule, the Potency result in assay [3], in [5], in assay [7], in assay [8], in [16] and in assay [12] was “inactive” each time. Besides, the Potency entry in assay [15] and in [17] was “inactive” in each case.

With `Nc1ccc(S(=O)(=O)Nc2ccccn2)cc1`, the molecule was classed as inactive in assay [1], in assay [2], in assay [4], in [6] and in assay [10]. Also, the Potency result in assay [3], in [5], in assay [7], in assay [8], in assay [11] and in assay [16] was “inactive” each time. Further, the Potency entry in [12], in [14] and in [15] was “inactive” in each case. Further, in assay [9], the max activation was -1.43%.

On to `CC(C)COC(=O)CC(C(=O)OCC(C)C)S(=O)(=O)O` (centres undefined), for which the call in assay [1], in assay [2], in assay [4] and in [6] was inactive. For the same molecule, the Potency entry in [3], in [5], in assay [7], in assay [8], in assay [16] and in assay [12] was “inactive” each time. For the same molecule, the Potency entry in assay [14] and in [15] was “inactive” throughout. The Potency in assay [13] is 31.7 µM (active).
